Measured values taken from PubChem BioAssay.

Assay: compound effects on lung adenocarcinoma cell viability – A549, calcein-AM fluorescence, 48 h, basal, profiling panel (AID 1162); also: test concentration not given here
Conditions: higher = more signal

Row | SMILES | z-score
1 | COc1ccc(C#Cc2ccc3c(c2)[C@]2(C(=O)N3)[C@H](c3ccccc3OCCO)N3[C@H](c4ccccc4)[C@H](c4ccccc4)OC(=O)[C@H]3[C@@H]2C(=O)Nc2nc3ccccc3s2)cc1 | 0.855
2 | COCCCNC(=O)[C@@]1(C)c2ccccc2C(=O)N(C(C)C)[C@H]1c1ccc(CO)cc1 | -0.276
3 | COc1cc2c(cc1OC)CN(C(=O)[C@@H]1[C@H]3C(=O)O[C@H](c4ccccc4)[C@H](c4ccccc4)N3[C@H](c3ccc(O)cc3)[C@@]13C(=O)Nc1ccccc13)CC2 | 1.62
4 | COc1cccc(-c2cccc(=O)o2)c1 | -1.06
5 | COCCOC(=O)N1C(=O)[C@@]2(c3ccccc31)[C@H](c1ccc(O)cc1)N1[C@H](c3ccccc3)[C@H](c3ccccc3)OC(=O)[C@H]1[C@@H]2C(=O)Nc1nc2ccccc2s1 | 0.982
6 | O=C1O[C@@H](c2ccccc2)[C@@H](c2ccccc2)N2[C@@H](c3ccccc3OCCO)[C@]3(C(=O)Nc4ccccc43)[C@@H](C(=O)Nc3nc4ccccc4s3)[C@H]12 | -2.12
7 | CCCC[C@H]1OB(O)C[C@H]2C1=C(COC)Cn1c(=O)n(-c3ccccc3)c(=O)n12 | 0.0913
8 | C=C(COC)C(=O)CC[C@@H](OC(C)=O)c1ccc(CO)o1 | -0.97
9 | O=C1C[C@@](C(=O)NCC(F)(F)F)(c2ccc([N+](=O)[O-])cc2)[C@@H](c2ccc(CO)cc2I)N1C1CCCCC1 | -0.0922
10 | COCCOC(=O)N1C(=O)[C@@]2(c3cc(C#CCC(C(=O)OC)C(=O)OC)ccc31)[C@H](C(=O)Nc1nc3ccccc3s1)[C@H]1C(=O)O[C@H](c3ccccc3)[C@H](c3ccccc3)N1[C@@H]2c1ccccc1OCCO | 1.84
